Our source for the enrichment ratio values is a collection of fitness landscapes (doi:10.1126/science.1257360).

B1: PhoQ; a variant is named by its letters at X, in order, P23837 (parent)
chain: MKKLLRLFFPLSLRVRFLLATAAVVLVLSLAYGMVALIGYSVSFDKTTFRLLRGESNLFYTLAKWENNKLHVELPENIDKQSPTMTLIYDENGQLLWAQRDVPWLMKMIQPDWLKSNGFHEIEADVNDTSLLLSGDHSIQQQLQEVREDDDDAEMTHSVAVNVYPATSRMPKLTIVVVDTIPVELKSSYMVWSWFIYVLSANLLLVIPLLWVAAWWSLRPIEALAKEVRELEEHNRELLNPATTRELTSLVRNLNRLLKSERERYDKYRTTLTDLTHSLKTPLXXLQXXLRSLRSEKMSVSDAEPVMLEQISRISQQIGYYLHRASMRGGTLLSRELHPVAPLLDNLTSALNKVYQRKGVNISLDISPEISFVGEQNDFVEVMGNVLDNACKYCLEFVEISARQTDEHLYIVVEDDGPGIPLSKREVIFDRGQRVDTLRPGQGVGLAVAREITEQYEGKIVAGESMLGGARMEVIFGRQHSAPKDE

Whole data set: some 140,000 sequences, median “enrichment ratio after two sorts for PhoP signalling” near 0, cut for the highest 2% near 11. The full list was thinned out, with the highest values kept by preference.

Variants of B1 are the subject of the experiment. Put plainly: enrichment ratio after two sorts for PhoP signalling (ratio (wild type AVST 3.29)); higher = more functional. To be noted: with PhoP (E. coli).
As for TEEP, the enrichment ratio was no more than 0.25. Then KVAI, with no more than 0.25. Take VSKE: the enrichment ratio was no more than 0.25. Regarding LVPE, the enrichment ratio was no more than 0.25. On to KFTM, for which the enrichment ratio is no more than 0.25. For the variant VECA, the enrichment ratio turned out to be 3.45. Then FAFY, with no more than 0.25; and SNSG, with 10.7. As to GRCQ, the enrichment ratio was no more than 0.25. With DDFY, the enrichment ratio is no more than 0.25.

TGSW: the enrichment ratio is no more than 0.25. In the case of RFSN, the enrichment ratio came to 0.949. With TCWG, the enrichment ratio was no more than 0.25. Take TCGG: the enrichment ratio stood at 21.5. Regarding TCVC, the enrichment ratio is no more than 0.25. Next, TCFK: no more than 0.25; TCHQ: 23.4; TCHP: no more than 0.25. WFIY: the enrichment ratio is no more than 0.25. For the variant HKKD, the enrichment ratio is no more than 0.25.

As to VKAH, the enrichment ratio was no more than 0.25. Next, AFQW: no more than 0.25; SKSK: no more than 0.25. Then SKSF, with no more than 0.25. SKRM: the enrichment ratio was no more than 0.25. On to SKSM, for which the enrichment ratio stood at 14. Next, SKPM: no more than 0.25; SKFC: no more than 0.25; SKAM: 28. In the case of HKSM, the enrichment ratio is no more than 0.25. As for SKRC, the enrichment ratio is no more than 0.25. With SKGM, the enrichment ratio is no more than 0.25. Take SKIC: the enrichment ratio came out at 30.5. Consider SKIM, for which the enrichment ratio came to 20.9. With AFGE, the enrichment ratio was no more than 0.25. For KDQH, the enrichment ratio is no more than 0.25.

In the case of EESA, the enrichment ratio was no more than 0.25. Consider NRWG, for which the enrichment ratio is no more than 0.25. Consider FGTG, for which the enrichment ratio was no more than 0.25. Next, MKMF: no more than 0.25; TNYM: 1.85; VHGW: no more than 0.25.

On to AIGW, for which the enrichment ratio worked out at 11.4. As to ANGW, the enrichment ratio stood at 11.4. For AHGW, the enrichment ratio was no more than 0.25.

As to NVGW, the enrichment ratio is no more than 0.25.

For ANHW, the enrichment ratio is no more than 0.25. Regarding AVGW, the enrichment ratio worked out at 12.2. Turning to AGGW, the enrichment ratio amounted to 0.253. Next, AVGD: no more than 0.25; RGVW: no more than 0.25. GKNA: the enrichment ratio is no more than 0.25. As to CIQI, the enrichment ratio is no more than 0.25. As for VWKV, the enrichment ratio is no more than 0.25. On to QAIG, for which the enrichment ratio was no more than 0.25. On to WRVK, for which the enrichment ratio was no more than 0.25.

As to MGMG, the enrichment ratio came out at 42.5. For the variant MGMY, the enrichment ratio is no more than 0.25. In the case of MGME, the enrichment ratio amounted to 13. Consider MGWG, for which the enrichment ratio came to 0.67. MGTG: the enrichment ratio is no more than 0.25.

As to MGMW, the enrichment ratio was no more than 0.25. With LMNI, the enrichment ratio is no more than 0.25. Consider KSSL, for which the enrichment ratio was no more than 0.25. Then SDSL, with 0.277; and SSSL, with 12.5.

For ASSL, the enrichment ratio worked out at 11.7. Next, FSSL: no more than 0.25; QSSL: 9.11; VRSL: no more than 0.25. For the variant TSSL, the enrichment ratio is 13.7.

In the case of NSSL, the enrichment ratio is no more than 0.25. As for SYTR, the enrichment ratio is no more than 0.25. With VVCY, the enrichment ratio was no more than 0.25. Regarding GKAF, the enrichment ratio was no more than 0.25.

On to SEVI, for which the enrichment ratio stood at 12.2.

Turning to SEVC, the enrichment ratio stood at 9.44. Regarding SLVR, the enrichment ratio was found to be 0.339. For SLVI, the enrichment ratio was found to be 2.14. For SCVR, the enrichment ratio was 1.05.

With SEVG, the enrichment ratio was 25.6. With SEGG, the enrichment ratio came out at 9.05. Turning to SEFE, the enrichment ratio was 4.76.

Take SEFG: the enrichment ratio was 15.8. With SEVA, the enrichment ratio is 10.3.

SEFA: the enrichment ratio was 1.84. As for SEVR, the enrichment ratio is 12.1.

As for RKKT, the enrichment ratio is no more than 0.25. Next, SLWN: no more than 0.25; RRRI: no more than 0.25; PERI: no more than 0.25. For FFGE, the enrichment ratio is no more than 0.25. For the variant YKRH, the enrichment ratio was no more than 0.25. Consider VSRE, for which the enrichment ratio was no more than 0.25. VRMG: the enrichment ratio was no more than 0.25. Turning to HGFC, the enrichment ratio was no more than 0.25. As for SCVS, the enrichment ratio was 3.13.

On to SEMQ, for which the enrichment ratio came out at 8.89. Then SEMS, with 14.3; and SLVS, with 1.29. Next, SEMN: 4.75; SEWG: 17.3. For the variant SEMI, the enrichment ratio is 17.1.

SQWG: the enrichment ratio is no more than 0.25. Then SEVS, with 20.4.

SEMD: the enrichment ratio was 1.79. Next, SEMK: 7.11; SPWG: no more than 0.25; HDQV: no more than 0.25. HCLM: the enrichment ratio was no more than 0.25. On to NDAA, for which the enrichment ratio was no more than 0.25.

Regarding NRLG, the enrichment ratio was no more than 0.25. As to NMCH, the enrichment ratio was no more than 0.25. As for HTPK, the enrichment ratio was no more than 0.25. Take PDYQ: the enrichment ratio was no more than 0.25. ANWA: the enrichment ratio is no more than 0.25. As for HDKT, the enrichment ratio is no more than 0.25. Regarding SAHC, the enrichment ratio is no more than 0.25. As for SLVK, the enrichment ratio turned out to be 1.38. Take SEKK: the enrichment ratio is no more than 0.25.

As to SEVK, the enrichment ratio was 12.3. Consider SEGS, for which the enrichment ratio stood at 4.52.

SEMG: the enrichment ratio was 21.5. As for SEEG, the enrichment ratio turned out to be 2.48. With EACH, the enrichment ratio worked out at 2.01. With FYVQ, the enrichment ratio was no more than 0.25. Next, GYNI: no more than 0.25. LYDQ: the enrichment ratio is no more than 0.25.

As to FGLA, the enrichment ratio worked out at 12.2. As for FGLS, the enrichment ratio is 8.38.

FPLV: the enrichment ratio is no more than 0.25. Consider FGLT, for which the enrichment ratio came out at 9.94.

For FGLV, the enrichment ratio came to 11.7.

QGLV: the enrichment ratio came to 7.45. Turning to HKVW, the enrichment ratio was no more than 0.25.

With VDRE, the enrichment ratio was no more than 0.25. Take EAAG: the enrichment ratio was no more than 0.25. Take KSSY: the enrichment ratio is no more than 0.25.

With TSSY, the enrichment ratio was found to be 14.6. Take CSSY: the enrichment ratio was 17.5. Turning to CVSY, the enrichment ratio is no more than 0.25.

For the variant FSSY, the enrichment ratio worked out at 0.259. Then NSSY, with no more than 0.25; and KMIV, with no more than 0.25; and IVGD, with no more than 0.25. In the case of TDFN, the enrichment ratio is no more than 0.25.

LNSM: the enrichment ratio is 0.463.

In the case of AHSM, the enrichment ratio stood at 4.11. Regarding TNSM, the enrichment ratio is 23.5. For the variant AKSM, the enrichment ratio turned out to be 15.5. Regarding VLSM, the enrichment ratio came out at 0.436.

Consider ADSM, for which the enrichment ratio is no more than 0.25.

With CLSF, the enrichment ratio is 10.1.
